According to PMC11006913:
Where a chain is given by its changes, count along the chain named.

What was measured:
Assay in all cases: PBM; 200 nM protein, PBS
Settings in all cases: dsDNA, one strand shown
CRX [1] = target: CRX (Homo sapiens, UniProt O43186 26-111)
VENTX [2] = target: T1, VENTX (Homo sapiens, UniProt O95231 78-163, R121Q)
T1 sequence: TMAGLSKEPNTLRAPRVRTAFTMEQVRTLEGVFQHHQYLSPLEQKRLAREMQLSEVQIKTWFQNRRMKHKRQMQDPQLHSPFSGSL

VENTX [3] = target: T2, VENTX (Homo sapiens, UniProt O95231 78-163, Y115F)
T2 sequence: T1 sequence with Y38F, Q44R

CRX [4] = target: CRX (Homo sapiens, UniProt O43186 26-111, E42D)
PITX2 = PITX2 (Homo sapiens, UniProt Q99697 72-157)
HOXB9 [5] = target: HOXB9 (Homo sapiens, UniProt P17482 171-250, T197M)
SIX6 [6] = target: T3, SIX6 (Homo sapiens, UniProt O95475 114-200, L167I)
T3 sequence: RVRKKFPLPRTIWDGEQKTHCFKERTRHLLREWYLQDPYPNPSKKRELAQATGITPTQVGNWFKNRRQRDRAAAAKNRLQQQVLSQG

HOXA4 [7] = target: HOXA4 (Homo sapiens, UniProt Q00056 201-287, W262R)
SIX6 [8] = target: T4, SIX6 (Homo sapiens, UniProt O95475 114-200, L143V)
T4 sequence: T3 sequence with L30V, I54L

SIX6 [9] = target: T5, SIX6 (Homo sapiens, UniProt O95475 114-200, H141N)
T5 sequence: T3 sequence with H28N, I54L

SIX6 [10] = target: T6, SIX6 (Homo sapiens, UniProt O95475 114-200, T165P)
T6 sequence: T3 sequence with T52P, I54L

SIX6 [11] = target: T7, SIX6 (Homo sapiens, UniProt O95475 114-200, L167M)
T7 sequence: T3 sequence with I54M

SIX6 [12] = target: T8, SIX6 (Homo sapiens, UniProt O95475 114-200, L143M)
T8 sequence: T3 sequence with L30M, I54L

SIX6 [13] = target: T9, SIX6 (Homo sapiens, UniProt O95475 114-200, L143I)
T9 sequence: T3 sequence with L30I, I54L

SIX6 [14] = target: T10, SIX6 (Homo sapiens, UniProt O95475 114-200, T165G)
T10 sequence: T3 sequence with T52G, I54L

HOXA4 [15] = target: HOXA4 (Homo sapiens, UniProt Q00056 201-287, R217L)
HOXB9 [16] = target: HOXB9 (Homo sapiens, UniProt P17482 171-250)
SIX6 [17] = target: T11, SIX6 (Homo sapiens, UniProt O95475 114-200, T139Q)
T11 sequence: T3 sequence with T26Q, I54L

SIX6 [18] = target: T12, SIX6 (Homo sapiens, UniProt O95475 114-200, T165A)
T12 sequence: T3 sequence with T52A, I54L

HOXA4 [19] = target: HOXA4 (Homo sapiens, UniProt Q00056 201-287)
SIX6 [20] = target: T13, SIX6 (Homo sapiens, UniProt O95475 114-200, L167V)
T13 sequence: T3 sequence with I54V

SIX6 [21] = target: T14, SIX6 (Homo sapiens, UniProt O95475 114-200)
T14 sequence: T3 sequence with I54L

SIX6 [22] = target: T15, SIX6 (Homo sapiens, UniProt O95475 114-200, T165I)
T15 sequence: T3 sequence with T52I, I54L

HOXB9 [23] = target: HOXB9 (Homo sapiens, UniProt P17482 171-250, R186Q)
CRX [24] = target: CRX (Homo sapiens, UniProt O43186 26-111, R41L)
HOXA4 [25] = target: HOXA4 (Homo sapiens, UniProt Q00056 201-287, W262F)
HOXB6 [26] = target: HOXB6 (Homo sapiens, UniProt P17509 132-218, K202E)
MSX2 [27] = target: MSX2 (Homo sapiens, UniProt P35548 130-214)
MSX2 [28] = target: MSX2 (Homo sapiens, UniProt P35548 130-214, F161Y)
HOXB6 [29] = target: HOXB6 (Homo sapiens, UniProt P17509 132-218)
VENTX [30] = target: T16, VENTX (Homo sapiens, UniProt O95231 78-163)
T16 sequence: T1 sequence with Q44R

CRX (Homo sapiens, UniProt O43186 26-111), sequence (O43186 26-111): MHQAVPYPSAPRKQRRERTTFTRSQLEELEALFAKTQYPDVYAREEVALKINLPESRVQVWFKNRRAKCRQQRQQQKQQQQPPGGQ
CRX (Homo sapiens, UniProt O43186 26-111, R41L), sequence (O43186 26-111 R41L): as the sequence (O43186 26-111) above, with R16L counted along it
CRX (Homo sapiens, UniProt O43186 26-111, E42D), sequence (O43186 26-111 E42D): as the sequence (O43186 26-111) above, with E17D counted along it
HOXB9 (Homo sapiens, UniProt P17482 171-250, R186Q), sequence (P17482 171-250 R186Q): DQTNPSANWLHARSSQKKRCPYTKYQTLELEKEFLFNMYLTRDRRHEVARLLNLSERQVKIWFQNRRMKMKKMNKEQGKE
HOXA4 (Homo sapiens, UniProt Q00056 201-287, R217L), sequence (Q00056 201-287 R217L): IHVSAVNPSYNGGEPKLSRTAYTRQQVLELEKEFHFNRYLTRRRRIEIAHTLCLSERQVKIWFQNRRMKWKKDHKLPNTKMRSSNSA
MSX2 (Homo sapiens, UniProt P35548 130-214, F161Y), sequence (P35548 130-214 F161Y): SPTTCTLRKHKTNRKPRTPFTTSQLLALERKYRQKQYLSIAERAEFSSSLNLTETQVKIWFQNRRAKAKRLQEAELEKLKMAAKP
HOXB9 (Homo sapiens, UniProt P17482 171-250), sequence (P17482 171-250): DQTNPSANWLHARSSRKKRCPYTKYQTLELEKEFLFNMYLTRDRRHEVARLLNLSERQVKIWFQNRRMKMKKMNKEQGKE
HOXB6 (Homo sapiens, UniProt P17509 132-218, K202E), sequence (P17509 132-218 K202E): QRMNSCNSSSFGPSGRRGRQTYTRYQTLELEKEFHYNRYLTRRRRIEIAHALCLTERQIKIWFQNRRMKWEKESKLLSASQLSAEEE
HOXB6 (Homo sapiens, UniProt P17509 132-218), sequence (P17509 132-218): as the sequence (P17509 132-218 K202E) above, with E71K counted along it
HOXA4 (Homo sapiens, UniProt Q00056 201-287, W262F), sequence (Q00056 201-287 W262F): as the sequence (Q00056 201-287 R217L) above, with L17R, W62F counted along it
HOXA4 (Homo sapiens, UniProt Q00056 201-287, W262R), sequence (Q00056 201-287 W262R): as the sequence (Q00056 201-287 R217L) above, with L17R, W62R counted along it
MSX2 (Homo sapiens, UniProt P35548 130-214), sequence (P35548 130-214): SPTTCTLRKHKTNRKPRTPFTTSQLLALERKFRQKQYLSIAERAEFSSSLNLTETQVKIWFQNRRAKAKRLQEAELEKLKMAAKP
HOXB9 (Homo sapiens, UniProt P17482 171-250, T197M), sequence (P17482 171-250 T197M): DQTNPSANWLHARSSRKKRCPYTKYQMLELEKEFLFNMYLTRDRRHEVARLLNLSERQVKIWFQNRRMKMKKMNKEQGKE
HOXA4 (Homo sapiens, UniProt Q00056 201-287), sequence (Q00056 201-287): as the sequence (Q00056 201-287 R217L) above, with L17R counted along it

Sequence: CGGATGAG
- binding signal (CRX [1]): 9.93 upbm affinity estimate (log intensity, higher = more binding, comparable within an allelic series)

Sequence: GCAGATTA
- binding signal (CRX [1]): 13 upbm affinity estimate (log intensity, higher = more binding, comparable within an allelic series)
- binding signal (VENTX [2]): 10.3 upbm affinity estimate (log intensity, higher = more binding, comparable within an allelic series)
- binding signal (VENTX [3]): 10.4 upbm affinity estimate (log intensity, higher = more binding, comparable within an allelic series)
- binding signal (CRX [4]): 13 upbm affinity estimate (log intensity, higher = more binding, comparable within an allelic series)
- binding signal (PITX2): 12.3 upbm affinity estimate (log intensity, higher = more binding, comparable within an allelic series)

Sequence: CACGCCCC
- binding signal (CRX [1]): 8.24 upbm affinity estimate (log intensity, higher = more binding, comparable within an allelic series)
- binding signal (HOXB9 [5]): 8.49 upbm affinity estimate (log intensity, higher = more binding, comparable within an allelic series)
- binding signal (SIX6 [6]): 9.05 upbm affinity estimate (log intensity, higher = more binding, comparable within an allelic series)
- binding signal (HOXA4 [7]): 9.84 upbm affinity estimate (log intensity, higher = more binding, comparable within an allelic series)
- binding signal (SIX6 [8]): 8.92 upbm affinity estimate (log intensity, higher = more binding, comparable within an allelic series)
- binding signal (SIX6 [9]): 9.05 upbm affinity estimate (log intensity, higher = more binding, comparable within an allelic series)
- binding signal (SIX6 [10]): 8.95 upbm affinity estimate (log intensity, higher = more binding, comparable within an allelic series)
- binding signal (SIX6 [11]): 8.99 upbm affinity estimate (log intensity, higher = more binding, comparable within an allelic series)
- binding signal (SIX6 [12]): 9.02 upbm affinity estimate (log intensity, higher = more binding, comparable within an allelic series)
- binding signal (SIX6 [13]): 8.94 upbm affinity estimate (log intensity, higher = more binding, comparable within an allelic series)
- binding signal (SIX6 [14]): 9.18 upbm affinity estimate (log intensity, higher = more binding, comparable within an allelic series)
- binding signal (HOXA4 [15]): 9.86 upbm affinity estimate (log intensity, higher = more binding, comparable within an allelic series)
- binding signal (HOXB9 [16]): 8.48 upbm affinity estimate (log intensity, higher = more binding, comparable within an allelic series)
- binding signal (SIX6 [17]): 9.14 upbm affinity estimate (log intensity, higher = more binding, comparable within an allelic series)
- binding signal (CRX [4]): 8.24 upbm affinity estimate (log intensity, higher = more binding, comparable within an allelic series)
- binding signal (SIX6 [18]): 9.17 upbm affinity estimate (log intensity, higher = more binding, comparable within an allelic series)
- binding signal (HOXA4 [19]): 9.74 upbm affinity estimate (log intensity, higher = more binding, comparable within an allelic series)
- binding signal (SIX6 [20]): 8.99 upbm affinity estimate (log intensity, higher = more binding, comparable within an allelic series)
- binding signal (SIX6 [21]): 9.08 upbm affinity estimate (log intensity, higher = more binding, comparable within an allelic series)
- binding signal (SIX6 [22]): 9.05 upbm affinity estimate (log intensity, higher = more binding, comparable within an allelic series)
- binding signal (HOXB9 [23]): 8.47 upbm affinity estimate (log intensity, higher = more binding, comparable within an allelic series)
- binding signal (CRX [24]): 8.33 upbm affinity estimate (log intensity, higher = more binding, comparable within an allelic series)
- binding signal (HOXA4 [25]): 9.99 upbm affinity estimate (log intensity, higher = more binding, comparable within an allelic series)

Sequence: CCAGATTA
- binding signal (CRX [1]): 13 upbm affinity estimate (log intensity, higher = more binding, comparable within an allelic series)
- binding signal (VENTX [2]): 10 upbm affinity estimate (log intensity, higher = more binding, comparable within an allelic series)
- binding signal (HOXB6 [26]): 9.66 upbm affinity estimate (log intensity, higher = more binding, comparable within an allelic series)
- binding signal (CRX [4]): 13 upbm affinity estimate (log intensity, higher = more binding, comparable within an allelic series)
- binding signal (MSX2 [27]): 11.3 upbm affinity estimate (log intensity, higher = more binding, comparable within an allelic series)
- binding signal (MSX2 [28]): 11.1 upbm affinity estimate (log intensity, higher = more binding, comparable within an allelic series)
- binding signal (CRX [24]): 12.7 upbm affinity estimate (log intensity, higher = more binding, comparable within an allelic series)
- binding signal (HOXB6 [29]): 10.3 upbm affinity estimate (log intensity, higher = more binding, comparable within an allelic series)

Sequence: CTGGGGCA
- binding signal (CRX [1]): 8.18 upbm affinity estimate (log intensity, higher = more binding, comparable within an allelic series)
- binding signal (VENTX [2]): 8.13 upbm affinity estimate (log intensity, higher = more binding, comparable within an allelic series)
- binding signal (VENTX [30]): 8.21 upbm affinity estimate (log intensity, higher = more binding, comparable within an allelic series)
- binding signal (VENTX [3]): 8.17 upbm affinity estimate (log intensity, higher = more binding, comparable within an allelic series)
- binding signal (CRX [4]): 8.24 upbm affinity estimate (log intensity, higher = more binding, comparable within an allelic series)
- binding signal (CRX [24]): 8.28 upbm affinity estimate (log intensity, higher = more binding, comparable within an allelic series)
